# Results filed as inconclusive are left out. Activity calls are given as the source filed them. How the source made its calls: active means hit-call score of the fitted dose curve at least 0.9, where 1 is the maximum; inactive means score below 0.9.
# Read-out: Cytochrome P450 2C9 (Homo sapiens) (UniProt P11712)
# Test: CLD_CYP2C9_48hr: CellzDirect (CLD) Gene Expression Assay for xenobiotic metabolism (CYP2C9) at 48 hours (AID 2283701)
# Experimental: CLD_48hr is a cell-based, multiplexed-readout assay that uses hepatocyte, a human liver primary cell, with measurements taken at 48 hours after chemical dosing in a 96-well plate.CLD_CYP2C9_48hr is one of 16 assay component(s) measured or calculated from the CLD_48hr assay. It is designed to make measurements of mRNA induction, a form of inducible reporter, as detected with chemiluminescence signals by Quantitative Nuclease Protection Assay (qNPA) technology.Data from the assay component CLD_CYP2C9_48hr was analyzed at the endpoint, CLD_CYP2C9_48hr, in the positive analysis fitting direction relative to DMSO as the negative control and baseline of activity. Using a type of inducible reporter, gain-of-signal activity can be used to understand changes in the reporter gene as they relate to the gene CYP2C9. Furthermore, this assay endpoint can be referred to as a primary readout. To generalize the intended target to other relatable targets, this assay endpoint is annotated to the cyp intended target family, where subfamily is xenobiotic metabolism.
# Human hepatocyte cultures were treated daily for two consecutive days with fresh dosing solutions containing appropriate concentrations of the 320 ToxCast chemicals (chemical identities were blinded to CellzDirect and other ToxCast collaborators), vehicle control (0.2% DMSO), and positive control inducers as summarized in Table 1. Due to the large number of treatment groups and chemicals examined, the ToxCast chemicals were divided into two groups (spanning two independent cultures of hepatocytes from separate donor preparations (Hu778: ToxCast plates 1 and 2; Hu776: ToxCast plates 3 and 4). Each preparation of human hepatocyte cultures was treated with respective vehicle control, medium only control, set of six positive controls/reference chemicals for the five hepatic receptor pathways, and a subset of eight of the ToxCast chemicals (indoxacarb, pyrithiobac-sodium, norflurazon, cyhalofop-butyl, methomyl, thiram, acetochlor, and propiconazole). These replicate data, coupled with internal replicates designed within the blinded ToxCast chemical library, provided additional data to evaluate interindividual differences between hepatocyte preparations and their potential impact on chemical profiles.Cell morphology and integrity were evaluated using phase-contrast microscopy as an indicator of hepatocyte cell health (Tyson & Green, 1987). Cultures for each treatment group (i.e., media, vehicle [0.2% DMSO], positive control inducers [multiple concentrations], and the ToxCast chemicals [multiple concentrations]) were observed and cell morphology was assessed relative to vehicle control cultures at each harvest time point (0, 6, 24, or 48 h). […] Images were evaluated at the conclusion of the study to assess changes in cell integrity and account for the effects of chemical exposure on uncharacteristic changes in concentration-dependent gene expression profiles. The results from these determinations of apparent cytotoxicity were annotated (yes/no) alongside the corresponding qNPA data for reference.At the conclusion of each treatment period, hepatocyte cultures (96-well) were washed with 1 volume of HBSS, lysed by addition of 25 ul ArrayPlate lysis buffer (HTG, Tucson, AZ), and 70 ul/well of Denaturation Oil, denatured by incubation at 95C for 10 min, and frozen at approximately -70C until analysis by nuclease protection assay (qNPA) (Roberts et al., 2007). For qNPA analysis, cell lysates were thawed at 50C for approximately 30 min, qNPA probes were added, and samples were incubated at 95C for 10 min to begin the detection process by denaturing the target RNA, dissociating the duplexes and secondary structure hybridization. At the conclusion of the hybridization period, S1 nuclease reagent was added to each sample to digest all nonprotected nucleotides at 50C for 60-90 min. […]
row,Compound,outcome
1,COC(=O)c1ccccc1C(=O)OC,inactive
2,O=C(O)COc1nc(Cl)c(Cl)cc1Cl,inactive
3,O=C(O)c1nc(Cl)ccc1Cl,inactive
4,CC(C)Oc1cc(-n2nc(C(C)(C)C)oc2=O)c(Cl)cc1Cl,inactive
5,COc1nc(C)nc(NC(=O)NS(=O)(=O)c2ccccc2Cl)n1,inactive
6,Fc1ccc(Oc2ccnc3cc(Cl)cc(Cl)c23)cc1,inactive
7,CCOC(=O)C(Cl)Cc1cc(-n2nc(C)n(C(F)F)c2=O)c(F)cc1Cl (stereo not drawn),inactive
8,C#CCOS(=O)OC1CCCCC1Oc1ccc(C(C)(C)C)cc1 (stereo not drawn),inactive
9,CC(C)(C)c1ccc(CSc2cnn(C(C)(C)C)c(=O)c2Cl)cc1,inactive
10,CCCCOC(=O)c1ccccc1C(=O)OCCCC,inactive
11,Cc1cc(Cl)ccc1OCC(=O)O,inactive
12,CCNc1nc(Cl)nc(NC(C)C)n1,inactive
13,COC(=O)C(C)Oc1ccc(Oc2ccc(Cl)cc2Cl)cc1 (stereo not drawn),inactive
14,COc1ccc(C(c2ccc(OC)cc2)C(Cl)(Cl)Cl)cc1,inactive
15,COc1cnc(OC)n2nc(NS(=O)(=O)c3c(OCC(F)F)cccc3C(F)(F)F)nc12,inactive
16,COP(N)(=O)SC (stereo not drawn),inactive
17,COc1nc(C)nc(NC(=O)NS(=O)(=O)c2ccccc2CCC(F)(F)F)n1,inactive
18,COP(=S)(OC)Oc1nc(Cl)c(Cl)cc1Cl,inactive
19,CO/C=C(/C(=O)OC)c1ccccc1Oc1cc(Oc2ccccc2C#N)ncn1,inactive
20,CCON=C(CC)C1=C(O)CC(c2c(C)cc(C)cc2C)CC1=O (stereo not drawn),inactive
21,CC(Oc1ccc(Cl)cc1Cl)C(=O)O (stereo not drawn),inactive
22,C=CCC1=C(C)[C@@H](OC(=O)[C@@H]2[C@@H](C=C(C)C)C2(C)C)CC1=O,inactive
23,COc1nc(NC(C)C)nc(NC(C)C)n1,inactive
